# Source: PubChem BioAssay AID1159580 (chemical genetic matrix, 2015)
# “And” between values parts separate entries of the source, which are not always exact repeats. Identical values can stand only once. The campaign covered roughly 5,500 compounds. About 2,000 (36%) were called active. Roughly 18% stayed inconclusive and do not appear here. Rule as the data show it: active = normalized growth mostly below about 0.91 (no sharp cut-off); inconclusive = no clear call, values can overlap the other calls; inactive = mostly above about 0.92. Some of the results follow. More than one record can exist for a structure, and the calls need not agree.
# Experiment: chemical genetic growth profiling, strain panel (AID 1159580);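 also: tested at 20 µM; growth read once vehicle control cultures reached saturation at 30 °C; 1 = growth at the plate median or of vehicle wells; lower values mean less growth of the strain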
# Settings: growth OD
compound,measurement,setting,value
O=C(Nc1ccc([N+](=O)[O-])cc1Cl)c1cc(Cl)ccc1O,normalized growth,"S. cerevisiae deletion strains, locus YJR075W, strain HOC1, stronger effect = lower value",0.815 (active) and 0.99 (inactive)
same,normalized growth,"S. cerevisiae deletion strains, locus YKL009W, strain mrt4, stronger effect = lower value",1.2 [resistant] (active)
same,normalized growth,"S. cerevisiae deletion strains, locus YKL068W, stronger effect = lower value",1 (inactive)
same,normalized growth,"S. cerevisiae deletion strains, locus YKL085W, strain MDH1 (second series), stronger effect = lower value",1.04 (inactive)
same,normalized growth,"S. cerevisiae deletion strains, locus YKL085W, strain MDH1, stronger effect = lower value",1.04 (inactive)
same,normalized growth,"S. cerevisiae deletion strains, locus YKL160W, strain elf1, stronger effect = lower value",0.773 (active)
same,normalized growth,"S. cerevisiae deletion strains, locus YKR001C, strain vps1, stronger effect = lower value",0.459 (active)
same,normalized growth,"S. cerevisiae deletion strains, locus YKR026C, strain gcn3, stronger effect = lower value",0.978 (inactive)
same,normalized growth,"S. cerevisiae deletion strains, locus YKR091W, strain srl3, stronger effect = lower value",0.938 (inactive)
same,normalized growth,"S. cerevisiae deletion strains, locus YLL001W, strain dnm1, stronger effect = lower value",0.971 (inactive)
same,normalized growth,"S. cerevisiae deletion strains, locus YLL026W, stronger effect = lower value",0.939 (inactive)
same,normalized growth,"S. cerevisiae deletion strains, locus YLL041C, strain sdh2, stronger effect = lower value",0.931 (inactive)
same,normalized growth,"S. cerevisiae deletion strains, locus YLR027C, strain aat2, stronger effect = lower value",0.92 (active)
same,normalized growth,"S. cerevisiae deletion strains, locus YLR039C, strain RIC1, stronger effect = lower value",0.289 (active)
same,normalized growth,"S. cerevisiae deletion strains, locus YLR058C, strain SHM2, stronger effect = lower value",0.948 (inactive)
same,normalized growth,"S. cerevisiae deletion strains, locus YLR102C, strain apc9, stronger effect = lower value",1 (inactive)
same,normalized growth,"S. cerevisiae deletion strains, locus YLR113W, strain HOG1, stronger effect = lower value",1.01 (inactive)
same,normalized growth,"S. cerevisiae deletion strains, locus YLR221C, strain rsa3, stronger effect = lower value",0.906 (active)
same,normalized growth,"S. cerevisiae deletion strains, locus YLR258W, strain gsy2, stronger effect = lower value",0.977 (inactive)
same,normalized growth,"S. cerevisiae deletion strains, locus YLR262C, strain YPT6 (second series), stronger effect = lower value",0.241 (active)
same,normalized growth,"S. cerevisiae deletion strains, locus YLR262C, strain YPT6, stronger effect = lower value",0.193 (active)
same,normalized growth,"S. cerevisiae deletion strains, locus YLR268W, strain sec22, stronger effect = lower value",0.964 (inactive)
same,normalized growth,"S. cerevisiae deletion strains, locus YLR320W, strain mms22, stronger effect = lower value",0.833 (active)
same,normalized growth,"S. cerevisiae deletion strains, locus YLR330W, strain CHS5, stronger effect = lower value",0.942 (inactive)
same,normalized growth,"S. cerevisiae deletion strains, locus YLR342W, strain FKS1 (second series), stronger effect = lower value",0.667 (active)
same,normalized growth,"S. cerevisiae deletion strains, locus YLR342W, strain FKS1, stronger effect = lower value",0.967 (inactive)
same,normalized growth,"S. cerevisiae deletion strains, locus YLR357W, strain rsc2, stronger effect = lower value",1.02 (inactive)
same,normalized growth,"S. cerevisiae deletion strains, locus YLR370C, strain arc18, stronger effect = lower value",0.949 (inactive)
same,normalized growth,"S. cerevisiae deletion strains, locus YLR371W, strain rom2, stronger effect = lower value",1 (inactive)
same,normalized growth,"S. cerevisiae deletion strains, locus YLR384C, strain iki3, stronger effect = lower value",1.09 [resistant] (active)
same,normalized growth,"S. cerevisiae deletion strains, locus YLR418C, strain cdc73, stronger effect = lower value",0.793 (active)
same,normalized growth,"S. cerevisiae deletion strains, locus YML016C, strain PPZ1, stronger effect = lower value",0.975 (inactive)
same,normalized growth,"S. cerevisiae deletion strains, locus YML120C, strain ndi1, stronger effect = lower value",0.975 (inactive)
same,normalized growth,"S. cerevisiae deletion strains, locus YML124C, strain tub3, stronger effect = lower value",1.17 [resistant] (active)
same,normalized growth,"S. cerevisiae deletion strains, locus YMR058W, strain fet3, stronger effect = lower value",0.966 (inactive)
same,normalized growth,"S. cerevisiae deletion strains, locus YMR078C, strain ctf18, stronger effect = lower value",1.17 [resistant] (active)
same,normalized growth,"S. cerevisiae deletion strains, locus YMR125W, strain sto1, stronger effect = lower value",0.999 (inactive)
same,normalized growth,"S. cerevisiae deletion strains, locus YMR129W, stronger effect = lower value",0.937 (inactive)
same,normalized growth,"S. cerevisiae deletion strains, locus YMR205C, strain PFK2, stronger effect = lower value",0.759 (active)
same,normalized growth,"S. cerevisiae deletion strains, locus YMR223W, strain ubp8, stronger effect = lower value",1.09 (inactive)
same,normalized growth,"S. cerevisiae deletion strains, locus YMR231W, strain pep5, stronger effect = lower value",0.901 (active)
same,normalized growth,"S. cerevisiae deletion strains, locus YMR263W, strain SAP30, stronger effect = lower value",0.991 (inactive)
same,normalized growth,"S. cerevisiae deletion strains, locus YMR307W, strain GAS1, stronger effect = lower value",0.393 (active) and 0.947 (inactive)
same,normalized growth,"S. cerevisiae deletion strains, locus YNL067W, strain RPL9B, stronger effect = lower value",0.925 (inactive)
same,normalized growth,"S. cerevisiae deletion strains, locus YNL071W, strain lat1, stronger effect = lower value",0.809 (active)
same,normalized growth,"S. cerevisiae deletion strains, locus YNL153C, strain GIM3, stronger effect = lower value",0.924 (inactive) and 0.687 (active)
same,normalized growth,"S. cerevisiae deletion strains, locus YNL175C, strain NOP13, stronger effect = lower value",0.868 (active)
same,normalized growth,"S. cerevisiae deletion strains, locus YNL183C, strain NPR1, stronger effect = lower value",0.933 (inactive)
same,normalized growth,"S. cerevisiae deletion strains, locus YNL197C, strain WHI3, stronger effect = lower value",0.789 (active)
same,normalized growth,"S. cerevisiae deletion strains, locus YNL209W, strain ssb2, stronger effect = lower value",0.925 (active)
same,normalized growth,"S. cerevisiae deletion strains, locus YNL224C, strain SQS1, stronger effect = lower value",0.972 (inactive)
same,normalized growth,"S. cerevisiae deletion strains, locus YNL233W, strain BNI4, stronger effect = lower value",0.803 (active)
same,normalized growth,"S. cerevisiae deletion strains, locus YNL248C, strain rpa49, stronger effect = lower value",0.969 (inactive)
same,normalized growth,"S. cerevisiae deletion strains, locus YNL250W, strain rad50, stronger effect = lower value",1.01 (inactive)
same,normalized growth,"S. cerevisiae deletion strains, locus YNL271C, strain bni1, stronger effect = lower value",0.999 (inactive)
same,normalized growth,"S. cerevisiae deletion strains, locus YNL298W, strain CLA4, stronger effect = lower value",1 (inactive)
same,normalized growth,"S. cerevisiae deletion strains, locus YNL307C, strain MCK1, stronger effect = lower value",0.986 (inactive)
same,normalized growth,"S. cerevisiae deletion strains, locus YNL322C, strain KRE1 (second series), stronger effect = lower value",1.06 (inactive)
same,normalized growth,"S. cerevisiae deletion strains, locus YNL322C, strain KRE1, stronger effect = lower value",0.921 (active) and 0.992 (inactive)
same,normalized growth,"S. cerevisiae deletion strains, locus YNR049C, strain mso1, stronger effect = lower value",1 (inactive)
same,normalized growth,"S. cerevisiae deletion strains, locus YNR052C, strain pop2, stronger effect = lower value",1.12 [resistant] (active)
same,normalized growth,"S. cerevisiae deletion strains, locus YOL006C, strain TOP1, stronger effect = lower value",0.632 (inactive)
same,normalized growth,"S. cerevisiae deletion strains, locus YOL012C, strain htz1",0.729 (inactive)
same,normalized growth,"S. cerevisiae deletion strains, locus YOL147C, strain pex11, stronger effect = lower value",1.19 [resistant] (active)
same,normalized growth,"S. cerevisiae deletion strains, locus YOR001W, strain rrp6, stronger effect = lower value",0.944 (inactive)
same,normalized growth,"S. cerevisiae deletion strains, locus YOR061W, strain CKA2, stronger effect = lower value",0.969 (inactive)
same,normalized growth,"S. cerevisiae deletion strains, locus YOR069W, strain VPS5, stronger effect = lower value",0.96 (inactive)
same,normalized growth,"S. cerevisiae deletion strains, locus YOR070C, strain gyp1, stronger effect = lower value",0.842 (active)
same,normalized growth,"S. cerevisiae deletion strains, locus YOR080W, strain dia2, stronger effect = lower value",0.904 (active)
same,normalized growth,"S. cerevisiae deletion strains, locus YOR083W, strain WHI5 (second series), stronger effect = lower value",0.751 (active)
same,normalized growth,"S. cerevisiae deletion strains, locus YOR083W, strain WHI5, stronger effect = lower value",0.88 (active)
same,normalized growth,"S. cerevisiae deletion strains, locus YOR106W, strain vam3, stronger effect = lower value",0.843 (active)
same,normalized growth,"S. cerevisiae deletion strains, locus YOR136W, strain idh2, stronger effect = lower value",1.03 (inactive)
same,normalized growth,"S. cerevisiae deletion strains, locus YOR144C, strain elg1, stronger effect = lower value",1.19 [resistant] (active)
same,normalized growth,"S. cerevisiae deletion strains, locus YOR184W, strain ser1, stronger effect = lower value",1.03 (inactive)
same,normalized growth,"S. cerevisiae deletion strains, locus YOR231W, strain MKK1, stronger effect = lower value",1.01 (inactive)
same,normalized growth,"S. cerevisiae deletion strains, locus YOR265W, strain rbl2, stronger effect = lower value",0.928 (active)
same,normalized growth,"S. cerevisiae deletion strains, locus YOR270C, strain vph1, stronger effect = lower value",0.666 (active)
same,normalized growth,"S. cerevisiae deletion strains, locus YOR290C, strain snf2, stronger effect = lower value",0.98 (inactive)
same,normalized growth,"S. cerevisiae deletion strains, locus YOR316C, strain cot1, stronger effect = lower value",1.02 (inactive)
same,normalized growth,"S. cerevisiae deletion strains, locus YPL051W, strain arl3, stronger effect = lower value",0.607 (active)
same,normalized growth,"S. cerevisiae deletion strains, locus YPL055C, strain LGE1, stronger effect = lower value",0.731 (active)
same,normalized growth,"S. cerevisiae deletion strains, locus YPL078C, strain atp4, stronger effect = lower value",0.866 (active)
same,normalized growth,"S. cerevisiae deletion strains, locus YPL106C, strain sse1, stronger effect = lower value",0.962 (inactive)
same,normalized growth,"S. cerevisiae deletion strains, locus YPL240C, strain hsp82, stronger effect = lower value",1.01 (inactive)
same,normalized growth,"S. cerevisiae deletion strains, locus YPL256C, strain CLN2, stronger effect = lower value",0.994 (inactive)
same,normalized growth,"S. cerevisiae deletion strains, locus YPR119W, strain clb2, stronger effect = lower value",1.06 (inactive)
same,normalized growth,"S. cerevisiae deletion strains, locus YPR141C, strain kar3, stronger effect = lower value",1.02 (inactive)
same,normalized growth,"S. cerevisiae deletion strains, locus YPR163C, strain tif3, stronger effect = lower value",1.04 (inactive)
same,normalized growth,"S. cerevisiae deletion strains, locus YPR167C, strain met16, stronger effect = lower value",1.06 (inactive)
same,normalized growth,"S. cerevisiae deletion strains, strain wtn01, stronger effect = lower value",1.03 (inactive)
same,normalized growth,"S. cerevisiae strains, strain wild type, stronger effect = lower value",0.904 (inactive)
